For some of these results: Results with a measured potency or affinity are listed apart.

What all share (set-up): scale not given: direction of the effect not stated beside the values
Test [1] concerns the target Protein translocase subunit SecA (Escherichia coli (strain K12)) (UniProt P10408). The experiment in a line: Assay to Identify E. coli SecA ATPase Inhibitors. It counts as functional. The conditions noted are these: 30 µM.
Test [2] concerns the target T1, Ubiquitin-activating enzyme e1, putative (Leishmania donovani (strain BPK282A1)) (UniProt E9BSI1).
T1 sequence (whole entry): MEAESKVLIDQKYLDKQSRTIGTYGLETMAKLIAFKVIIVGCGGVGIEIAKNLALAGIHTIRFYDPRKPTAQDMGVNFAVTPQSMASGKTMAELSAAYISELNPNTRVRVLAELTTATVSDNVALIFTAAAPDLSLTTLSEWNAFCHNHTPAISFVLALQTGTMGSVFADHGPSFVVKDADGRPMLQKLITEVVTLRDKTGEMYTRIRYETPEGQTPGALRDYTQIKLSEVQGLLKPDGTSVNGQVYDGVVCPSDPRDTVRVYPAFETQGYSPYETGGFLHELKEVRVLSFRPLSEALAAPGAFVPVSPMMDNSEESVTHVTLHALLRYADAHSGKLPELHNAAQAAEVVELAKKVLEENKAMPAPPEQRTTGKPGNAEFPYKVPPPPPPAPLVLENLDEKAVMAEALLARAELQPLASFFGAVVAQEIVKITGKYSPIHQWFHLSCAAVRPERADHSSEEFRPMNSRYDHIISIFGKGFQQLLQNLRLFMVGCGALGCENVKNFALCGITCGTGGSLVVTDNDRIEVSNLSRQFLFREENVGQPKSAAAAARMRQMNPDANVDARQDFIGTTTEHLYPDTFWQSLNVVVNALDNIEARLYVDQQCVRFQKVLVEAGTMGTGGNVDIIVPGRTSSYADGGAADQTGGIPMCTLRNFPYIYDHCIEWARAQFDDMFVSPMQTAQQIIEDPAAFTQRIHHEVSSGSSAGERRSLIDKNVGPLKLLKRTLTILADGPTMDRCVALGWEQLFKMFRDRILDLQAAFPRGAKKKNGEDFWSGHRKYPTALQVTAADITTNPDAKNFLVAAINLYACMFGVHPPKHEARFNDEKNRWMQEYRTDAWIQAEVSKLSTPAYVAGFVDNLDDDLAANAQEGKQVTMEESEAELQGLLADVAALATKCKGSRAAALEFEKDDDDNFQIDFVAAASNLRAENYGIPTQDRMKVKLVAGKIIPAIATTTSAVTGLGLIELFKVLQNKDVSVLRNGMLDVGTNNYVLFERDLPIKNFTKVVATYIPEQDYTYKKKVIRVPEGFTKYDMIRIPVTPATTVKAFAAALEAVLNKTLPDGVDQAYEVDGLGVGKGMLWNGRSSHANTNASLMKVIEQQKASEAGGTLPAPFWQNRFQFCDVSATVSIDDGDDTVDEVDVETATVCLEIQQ
The experiment in a line: Leishmania donovani Ubiquitin Activating Enzyme (LdE1). The test is classed as functional. The conditions noted are these: 30 µM.

For test [3], the target named is AMP-activated protein kinase, AMPK (Homo sapiens) (UniProt P54646+O43741+P54619+Q9UGJ0+Q9Y478+Q13131+Q9UGI9). In words: AMP-dependent Kinase enzyme assay. An in vitro enzyme assay that detects ADP turnover that is directly proportional to AMPK activity. This uses naive AMPK that is activated during the assay with MK-8722. The conditions noted are these: 30 µM. The test is classed as functional.

In test [4] the target is Sialic acid-binding Ig-like lectin 9 (Homo sapiens) (UniProt Q9Y336). The experiment in a line: Hs-Siglec9 ALPHAscreen SOP 20170721. To be noted: 10 µM. (Alpha assays give light when donor and acceptor beads are brought close together.)
For test [5], the system named is Trypanosoma cruzi. The experiment in a line: Trypanosoma cruzi phosphomannomutase and mannose-1-phosphate guanylyltransferase assay. It counts as functional. The conditions noted are these: 10 µM.
In test [6] the target is T2, Arginase-2, mitochondrial (Homo sapiens) (UniProt P78540).
T2 sequence (whole entry): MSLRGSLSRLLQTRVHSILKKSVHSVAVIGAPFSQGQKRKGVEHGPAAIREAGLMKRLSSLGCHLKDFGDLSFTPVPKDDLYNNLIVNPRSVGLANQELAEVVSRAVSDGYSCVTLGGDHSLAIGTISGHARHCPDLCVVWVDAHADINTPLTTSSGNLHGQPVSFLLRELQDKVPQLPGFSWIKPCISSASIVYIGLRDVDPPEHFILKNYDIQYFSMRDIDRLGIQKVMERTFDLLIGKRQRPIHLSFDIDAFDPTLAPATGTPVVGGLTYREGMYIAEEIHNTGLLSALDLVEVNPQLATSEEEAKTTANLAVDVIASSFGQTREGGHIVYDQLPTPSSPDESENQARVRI
In words: in vitro enzyme assay to detect the production of urea directly proportional to the activity of Arginase II. Further: in the data most compounds retested in dose-response had high values. The test is classed as functional. The conditions noted are these: 33.3 µM.

Test [7] deals with T3, Proteasome subunit beta (Trypanosoma cruzi) (UniProt O96673).
T3 sequence (whole entry): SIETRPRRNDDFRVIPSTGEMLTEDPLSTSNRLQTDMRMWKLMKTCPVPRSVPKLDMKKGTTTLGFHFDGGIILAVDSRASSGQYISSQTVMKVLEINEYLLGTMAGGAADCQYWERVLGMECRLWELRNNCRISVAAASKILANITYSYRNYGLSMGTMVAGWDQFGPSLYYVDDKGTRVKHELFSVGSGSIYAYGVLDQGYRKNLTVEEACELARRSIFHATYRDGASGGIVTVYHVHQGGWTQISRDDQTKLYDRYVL
In words: Trypanosoma cruzi proteasome chymotrypsin-like activity (TcProtChymo) assay. Further: in the data most compounds retested in dose-response had high values. It counts as functional. To be noted: 9.37 µM.

The species entered for test [8] is Homo sapiens. The experiment in a line: To identify inhibition of the IFN signalling (Jak-Stat) pathway via expression of an eGFP reporter gene under the control of an IFN-stimulated response element (ISRE) containing MxA promoter. The test is classed as functional. To be noted: 30 µM. For orientation: In a reporter assay the amount or activity of a reporter protein is the signal.

Test [9] has as its target T4, Tyrosyl-tRNA synthetase, putative (Trypanosoma cruzi (strain CL Brener)) (UniProt Q4DSP6).
T4 sequence (whole entry): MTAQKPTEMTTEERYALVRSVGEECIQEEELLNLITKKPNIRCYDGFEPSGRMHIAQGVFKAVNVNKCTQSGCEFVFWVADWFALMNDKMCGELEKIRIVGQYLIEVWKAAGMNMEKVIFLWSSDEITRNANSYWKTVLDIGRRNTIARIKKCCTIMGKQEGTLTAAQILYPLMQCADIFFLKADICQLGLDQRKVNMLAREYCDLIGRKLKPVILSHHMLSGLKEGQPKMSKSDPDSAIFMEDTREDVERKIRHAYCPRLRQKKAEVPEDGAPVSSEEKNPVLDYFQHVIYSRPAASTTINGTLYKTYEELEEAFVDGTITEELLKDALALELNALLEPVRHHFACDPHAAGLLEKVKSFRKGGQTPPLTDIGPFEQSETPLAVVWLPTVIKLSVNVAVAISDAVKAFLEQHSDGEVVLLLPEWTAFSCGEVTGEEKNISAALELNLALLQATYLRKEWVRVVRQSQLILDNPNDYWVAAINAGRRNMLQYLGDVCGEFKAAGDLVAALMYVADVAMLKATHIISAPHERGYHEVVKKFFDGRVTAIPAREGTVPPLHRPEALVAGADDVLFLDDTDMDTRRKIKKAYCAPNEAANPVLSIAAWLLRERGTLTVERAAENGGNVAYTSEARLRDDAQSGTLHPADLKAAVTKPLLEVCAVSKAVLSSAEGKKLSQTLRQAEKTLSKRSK
The experiment in a line: Trypanosoma cruzi tyrosyl tRNA synthetase (TcYRS) _High Tyrosine SOP. Further: in the data most compounds retested in dose-response had high values. The conditions noted are these: 30 µM. It counts as functional.

Test [10] concerns the target T4, Tyrosyl-tRNA synthetase, putative (Trypanosoma cruzi (strain CL Brener)). The experiment in a line: Trypanosoma cruzi tyrosyl tRNA synthetase (TcYRS) SOP. It counts as functional. The conditions noted are these: 30 µM.
The target in test [11] is Chromo domain-containing protein 1 (Saccharomyces cerevisiae (strain ATCC 204508 / S288c) (Baker's yeast)) (UniProt P32657). In words: ScCHD-1 Enzyme Inhibition Assay. Further: in the data most compounds retested in dose-response had high values. The conditions noted are these: 30 µM. The test is classed as functional.
Sequence of Chromo domain-containing protein 1 (Saccharomyces cerevisiae (strain ATCC 204508 / S288c) (Baker's yeast)) (P32657 whole entry, the tested form may be a part): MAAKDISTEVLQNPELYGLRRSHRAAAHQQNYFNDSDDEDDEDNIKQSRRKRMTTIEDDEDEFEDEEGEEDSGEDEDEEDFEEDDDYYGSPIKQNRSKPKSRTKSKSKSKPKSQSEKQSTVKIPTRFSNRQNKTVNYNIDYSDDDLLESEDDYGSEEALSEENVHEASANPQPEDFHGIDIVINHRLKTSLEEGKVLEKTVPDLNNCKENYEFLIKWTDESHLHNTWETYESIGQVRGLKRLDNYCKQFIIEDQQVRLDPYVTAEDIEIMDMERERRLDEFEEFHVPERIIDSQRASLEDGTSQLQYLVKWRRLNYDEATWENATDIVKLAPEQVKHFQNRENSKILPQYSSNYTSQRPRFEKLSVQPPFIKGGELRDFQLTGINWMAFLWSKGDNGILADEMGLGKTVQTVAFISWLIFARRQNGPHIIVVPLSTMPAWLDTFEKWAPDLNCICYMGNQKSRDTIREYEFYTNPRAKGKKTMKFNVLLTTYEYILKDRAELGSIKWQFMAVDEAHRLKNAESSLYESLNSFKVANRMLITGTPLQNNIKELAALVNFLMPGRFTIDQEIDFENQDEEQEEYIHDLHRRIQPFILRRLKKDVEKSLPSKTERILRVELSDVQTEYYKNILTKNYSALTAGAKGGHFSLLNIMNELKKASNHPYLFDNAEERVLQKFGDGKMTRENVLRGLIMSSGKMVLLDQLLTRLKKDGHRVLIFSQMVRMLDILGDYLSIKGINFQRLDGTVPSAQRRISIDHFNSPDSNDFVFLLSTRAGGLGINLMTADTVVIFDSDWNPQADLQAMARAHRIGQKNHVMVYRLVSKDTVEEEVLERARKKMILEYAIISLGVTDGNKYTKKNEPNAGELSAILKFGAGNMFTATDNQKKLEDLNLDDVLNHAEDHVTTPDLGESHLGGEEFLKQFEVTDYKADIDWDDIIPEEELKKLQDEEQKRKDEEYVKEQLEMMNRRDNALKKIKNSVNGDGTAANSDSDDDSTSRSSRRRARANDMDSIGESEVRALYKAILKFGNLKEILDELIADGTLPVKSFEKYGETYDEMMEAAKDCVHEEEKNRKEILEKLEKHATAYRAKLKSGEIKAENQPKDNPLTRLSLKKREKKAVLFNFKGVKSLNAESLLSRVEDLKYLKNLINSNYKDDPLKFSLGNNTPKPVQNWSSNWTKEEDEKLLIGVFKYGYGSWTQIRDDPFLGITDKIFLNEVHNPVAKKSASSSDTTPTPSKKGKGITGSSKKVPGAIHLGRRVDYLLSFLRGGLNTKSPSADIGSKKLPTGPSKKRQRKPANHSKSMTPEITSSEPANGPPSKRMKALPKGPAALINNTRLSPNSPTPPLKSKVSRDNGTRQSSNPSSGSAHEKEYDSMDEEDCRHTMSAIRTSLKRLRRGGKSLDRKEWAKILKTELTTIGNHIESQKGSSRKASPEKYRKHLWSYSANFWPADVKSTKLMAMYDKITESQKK

Sequence of Protein translocase subunit SecA (Escherichia coli (strain K12)) (P10408 whole entry): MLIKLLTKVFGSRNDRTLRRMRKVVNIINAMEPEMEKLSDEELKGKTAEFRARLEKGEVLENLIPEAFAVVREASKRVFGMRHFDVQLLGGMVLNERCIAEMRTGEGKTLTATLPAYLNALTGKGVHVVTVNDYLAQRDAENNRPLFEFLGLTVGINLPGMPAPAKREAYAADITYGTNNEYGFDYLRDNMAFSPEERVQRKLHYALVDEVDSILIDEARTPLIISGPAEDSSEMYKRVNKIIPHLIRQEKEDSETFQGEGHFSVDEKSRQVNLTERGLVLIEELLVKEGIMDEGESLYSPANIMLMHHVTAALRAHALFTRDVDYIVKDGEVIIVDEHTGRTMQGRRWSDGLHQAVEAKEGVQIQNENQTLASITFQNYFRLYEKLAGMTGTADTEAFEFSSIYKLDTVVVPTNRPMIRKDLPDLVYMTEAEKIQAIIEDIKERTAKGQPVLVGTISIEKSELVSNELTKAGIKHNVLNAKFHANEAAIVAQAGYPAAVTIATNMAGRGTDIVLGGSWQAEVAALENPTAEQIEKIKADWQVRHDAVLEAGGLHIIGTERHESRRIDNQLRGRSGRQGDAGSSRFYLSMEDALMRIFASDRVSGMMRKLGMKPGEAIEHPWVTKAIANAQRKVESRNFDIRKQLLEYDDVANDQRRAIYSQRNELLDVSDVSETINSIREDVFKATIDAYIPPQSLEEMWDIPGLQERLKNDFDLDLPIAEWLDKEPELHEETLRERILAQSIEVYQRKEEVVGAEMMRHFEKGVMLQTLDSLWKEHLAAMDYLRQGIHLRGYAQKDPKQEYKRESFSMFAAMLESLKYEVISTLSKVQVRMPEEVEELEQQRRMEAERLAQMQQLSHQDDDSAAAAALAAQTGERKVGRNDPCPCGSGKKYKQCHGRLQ
Sequence of Sialic acid-binding Ig-like lectin 9 (Homo sapiens) (Q9Y336 whole entry): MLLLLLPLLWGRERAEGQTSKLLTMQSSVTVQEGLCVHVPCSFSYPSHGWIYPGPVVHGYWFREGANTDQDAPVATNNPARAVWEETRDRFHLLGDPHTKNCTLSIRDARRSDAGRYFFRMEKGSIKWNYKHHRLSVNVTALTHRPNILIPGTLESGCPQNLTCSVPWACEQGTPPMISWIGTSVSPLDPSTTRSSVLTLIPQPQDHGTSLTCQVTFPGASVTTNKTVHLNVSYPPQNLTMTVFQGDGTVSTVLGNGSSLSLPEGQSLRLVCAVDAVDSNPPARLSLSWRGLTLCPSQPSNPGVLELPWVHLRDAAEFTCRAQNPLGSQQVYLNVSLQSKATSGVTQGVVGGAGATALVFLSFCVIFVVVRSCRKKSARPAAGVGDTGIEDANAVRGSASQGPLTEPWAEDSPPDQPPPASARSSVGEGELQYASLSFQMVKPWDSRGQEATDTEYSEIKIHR

Turning to `CN(C)C(=O)N1CCN(CCn2nc3ccccn3c2=O)CC1`, the Percent Effect is 0.243% in test [1]; 7.89% in test [2]; 0.915% in test [3]; -3.62% in [4]; -6.13% in test [5]; 0% in test [6]. Also, the Percent Effect in test [7] is 20.8%; in test [8], 3.27%; in [9], 6.38%; in test [10], 5.2%; in test [11], -5.93%.

As for `Cc1ccc(Cc2cnc(NC(=O)C3CNC(=O)N3)s2)cc1F` (stereo not drawn), the Percent Effect was -2.83% in test [1]; 8.86% in [2]; 4.79% in test [3]; 5.91% in test [4]; 0.308% in test [5]; 1.5% in test [6]. Moreover, the Percent Effect in [7] was 16.6%; in test [8] it was -4.36%; in [9] it was -3.12%; in test [10] it was 17.7%; in test [11], -8.88%.

Consider `CC1CN=C(N2CCN(C(=O)Nc3nc(-c4ccccc4)ns3)CC2)S1` (stereo not drawn), for which the Percent Effect was -9.42% in test [1]; -5.41% in [2]; 7.75% in test [3]; -5.9% in [4]; -2.25% in test [5]; -3.23% in test [6]. The Percent Effect in [7] was 3.35%; in test [8], 38.4%; in [9], -2.15%; in test [10], -6.17%; in test [11], -0.289%.

For `Cc1ccc(CNC(=O)NCc2csc(C)n2)cn1`, the Percent Effect in test [1] was -2.07%; in test [2], 17.7%; in test [3], -8.56%; in test [4], -3.48%; in test [5], -3.31%; in [6] it was 8.37%. Also, the Percent Effect in test [7] was -1.56%; in [8] it was 0.522%; in test [9], 5.42%; in test [10], 16.5%; in [11] it was -6.06%.

In the case of `Cc1c(C2CCCN(C(=O)C3CC3)C2)n2c(nc1=O)CCC2` (stereo not drawn), the Percent Effect is -7.83% in [1]; 23% in test [2]; 2.41% in [3]; -4.63% in test [4]; -0.593% in [5]; 0.232% in test [6]. Further, the Percent Effect is 15.4% in test [7]; 3.94% in test [8]; 4.3% in test [9]; 11.7% in [10]; -11% in test [11].

Consider `Cc1nc(C)n(C2CCCN(C(=O)CCc3ccncc3)C2)n1` (stereo not drawn), for which the Percent Effect was -5.25% in test [1]; 16.2% in [2]; 0.169% in test [3]; 8.78% in test [4]; 2.34% in [5]; 4.17% in [6]. Moreover, the Percent Effect in [7] was 6.34%; in [8], 0.916%; in test [9], 12.9%; in test [10], 11%; in test [11] it was -8.81%.

Regarding `COc1ccccc1CC(=O)N1CCC(NCc2c[nH]nc2C)CC1`, the Percent Effect is -1.53% in [1]; 13.5% in test [2]; -1.94% in [3]; -8.2% in test [4]; -1.02% in test [5]; 0.924% in [6]. Besides, the Percent Effect in test [7] is 3.95%; in test [8] it was 2.04%; in test [9] it was 7.92%; in test [10], 23.2%; in [11] it was -6.91%.

As for `CCC(CNC(=O)c1cc(OC)ccc1Br)N1CCc2ccccc2C1` (stereo not drawn), the Percent Effect in test [1] is 0.461%; in [2], 0%; in test [3], 3.64%; in test [4] it was 9.31%; in test [5], -7.14%; in test [6], -4.29%. The Percent Effect was 20.3% in test [7]; 11.2% in [8]; -0.529% in test [9]; -2.44% in test [10]; -4.45% in [11].

The record behind these values is ChEMBL document CHEMBL3988442, “University of Dundee, Small-Polar-MMV Screening Library” (2021).
